A selection: hits, their analogues and other compounds. The true share with any hit is near 3.4%.
LGR2 inh: blocks bursicon-induced cAMP signaling via Drosophila LGR2. HEK293 LGR2, CRE-luciferase, bursicon-stimulated, 4 h. hit rate 0.35% among 380,000. inhibition, % at 9.99 µM. AID 720647;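 active means drop in luminescence signal, shown as inhibition above about 50% in the replicate tests, limit read from the data, passing the limit was not always enough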;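 further: agonist challenge used bursicon conditioned medium at about half maximal strength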
PGC1a acetyl inh: PGC1a acetylation modulation, inhibitor mode; U2OS PGC1a acetylation, AlphaScreen anti-acetyl-lysine; with virally co-expressed GCN5 acetyltransferase; inhibition, % at 15.6 µM; hit rate 0.17% among 350,000; AID 651687;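 active means every replicate shows inhibition of at least 40%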;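 further: 0% = neutral control wells and 100% = positive control wells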
rRNA inh HTS: selective bacterial rRNA inhibition in E. coli; E. coli WT GFP vs humanized-ribosome RFP mutants, fluorescence, 24 h; active compounds read low; DMSO median 0, no signal -100; GFP signal change (wild-type ribosome), % (test concentration not listed); hit rate 1.6% among 350,000; AID 720706;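 active means significant combined selectivity score with lowered wild-type GFP, culture density cut under 30%, mutant RFP and density less affected; inactive means any of these conditions unmet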
SIRT5 inh: inhibitors of human sirtuin-5 desuccinylase; AID 652115; inhibition, % at 15 µM; Purified SirT5, succinyl-peptide AMC, trypsin-coupled fluorescence; hit rate 1.1% among 330,000; Q9NXA8; in the data active means inhibition above about 15%
Target sequence (Q9NXA8 whole entry, looked up): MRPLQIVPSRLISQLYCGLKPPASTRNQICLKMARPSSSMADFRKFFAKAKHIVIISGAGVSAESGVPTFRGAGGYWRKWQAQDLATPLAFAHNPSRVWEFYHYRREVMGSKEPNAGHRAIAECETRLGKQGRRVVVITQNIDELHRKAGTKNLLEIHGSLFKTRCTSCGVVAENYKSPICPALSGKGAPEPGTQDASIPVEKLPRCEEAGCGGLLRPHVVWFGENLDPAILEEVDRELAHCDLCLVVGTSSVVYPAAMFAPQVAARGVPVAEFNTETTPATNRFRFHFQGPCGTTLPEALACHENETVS
PAX8 reporter: inhibitors of PAX8 transcriptional activity in RMG-I cells; RMG-I TPO-luciferase reporter, SteadyGlo, 24 h; inhibition, % at 12.6 µM; hit rate 1.2% among 360,000; AID 652154;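 active means mean replicate inhibition at least 60% with every replicate also reaching 60%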;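 further: luciferase light reporting Pax8 driven TPO promoter activity; plate controls were median of neutral control wells for no effect and mitoxantrone controls for full effect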
EWS-Fli block: blocks EWS/Fli oncoprotein-driven transcription | A673 NR0B1-luciferase reporter, viability-normalised | AID 651661 | inhibition, % at 12.6 µM | hit rate 0.67% among 350,000;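 active means mean inhibition of at least 50% after viability correction, with every replicate also passing that limit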;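 further: firefly luciferase signal divided by Alamar Blue viability fluorescence both relative to DMSO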
Active calls of the source: *; ? = inconclusive; nt = no result given.

SMILES	LGR2 inh	PGC1a acetyl inh	rRNA inh HTS	SIRT5 inh	PAX8 reporter	EWS-Fli block
CCc1nnc(NC(=O)c2nc(S(=O)(=O)Cc3cccc(C)c3)ncc2Cl)s1	-19	nt	4	0	28	nt
C[C@@H]1CN([C@@H](C)CO)C(=O)c2cc(NS(C)(=O)=O)ccc2O[C@@H](C)CCCCO[C@@H]1CN(C)C(=O)CCCN(C)C	nt	-3	nt	nt	-26	-2
COc1ccc(CNC(=O)CNC(c2ccccc2)c2ccccc2)cc1OC	-1	nt	-28*	-17	18	0
COc1ccc(Nc2nnc(-c3ccc(C(N)=O)cc3)c3ccccc23)cc1	7	-89	-38*	-1	9	-7
CC=Cc1ccc2n(c1=O)C[C@H]1[C@H](CO)[C@@H](C(=O)NCc3ccc(F)cc3)N(CC)[C@@H]21 (mixture of isomers)	7	nt	-4	-17	nt	-11
S=c1[nH]nc(C(c2ccccc2)C2CCCCC2)o1 (stereo not given)	10	15	-27*	2	-7	2
CC(C)(C)OC(=O)N[C@@H](Cc1ccccc1)c1nnc(S(=O)(=O)Cc2ccccc2)o1	nt	nt	nt	nt	14	nt
C[C@@H]1CN([C@H](C)CO)C(=O)Cc2cc(NC(=O)CCCCCC(=O)Nc3ccccc3N)ccc2O[C@@H]1CN(C)Cc1ccc(C(F)(F)F)cc1	-32	1	-3	nt	69*	30
C/[N+]([O-])=C/c1c(OCc2ccccc2)ccc2ccccc12	-79	-1	-36*	-2	-190	-66
COc1cccc(C(=O)Nc2ccc3c(c2)OC[C@@H](C)N(C(C)=O)C[C@H](C)[C@@H](OC)CN(C)C3=O)c1	nt	nt	-6	nt	nt	nt
Cc1ccc(S(=O)(=O)Nc2ccc3c(c2)C(=O)N([C@@H](C)CO)C[C@H](C)[C@H](CN(C)Cc2ccc(C(F)(F)F)cc2)OCCCC[C@H](C)O3)cc1	-6	-3	2	15*	108*	6
CCCCC(=NCCc1c(C)[nH]c2ccccc12)C1=C(O)CC(c2ccccc2)CC1=O (stereo not given)	12	0	-3	-3	26	51*
COc1ccc2cc(CO)c(Cl)nc2c1	9	-1	-2	-2	-17	-7
COc1cccc(/C=C2\Oc3cc(OCC(=O)N4CCCC4)ccc3C2=O)c1OC	-8	nt	-24*	7	-26	-5
Oc1ccc2ccccc2c1C=Nc1ccccc1Br	-6	nt	7	0	-6	11
CN(C)C(=O)c1cccc(-c2ccc(C3[C@H]4CNC[C@@H]3N4Cc3nccs3)cc2)c1 (stereo not given in full)	1	nt	3	2	nt	5
CN1C(C(=O)c2ccccc2)=C(N)c2ccccc2S1(=O)=O	37	-8	-23*	7	-3	3
C[C@@H]1CCCCO[C@@H](CN(C)C(=O)Nc2ccc(F)cc2)[C@@H](C)CN([C@H](C)CO)C(=O)c2cc(NC(=O)c3ccccc3)ccc2O1	-3	18	2	-9	-3	3
COCC(=O)N1[C@H](C#N)[C@H](c2ccccc2-c2cccc(F)c2)[C@H]1CO	-1	4	2	24*	-21	-4
O=C(COc1ccc(Cl)cc1)Nc1ccc2c(c1)CCC2	-51	nt	nt	nt	-2	nt
O=C1C(=O)c2ccccc2C(O)=C1c1cccc([N+](=O)[O-])c1	3	21	-24*	-1	31	-9
C[C@@H]1CN([C@H](C)CO)C(=O)Cc2cc(NC(=O)Nc3ccc(F)cc3)ccc2O[C@H]1CN(C)C(=O)Nc1ccccc1	-5	-1	0	-2	-6	-2
COc1ccccc1C#Cc1ccc([C@H]2[C@H](CO)N3CCCCN(C(=O)C4CCCC4)C[C@@H]23)cc1	nt	-9	nt	17*	-15	3
CCCC1CC(C(=O)NC(C(C)Cl)C2OC(SC)C(O)C(O)C2O)N(C)C1 (stereo not given)	nt	5	-32*	0	10	-3
O=C(C[C@@H]1CC[C@H]2[C@@H](COC[C@H](O)CN2Cc2nccs2)O1)NCc1ccc(F)cc1	16	3	0	-3	2	-2
SMILES	LGR2 inh	PGC1a acetyl inh	rRNA inh HTS	SIRT5 inh	PAX8 reporter	EWS-Fli block
COc1ccc(C#Cc2cnc3c(c2)C(=O)N([C@@H](C)CO)C[C@@H](C)[C@@H](CN(C)C(=O)Nc2cccc(OC)c2)O3)cc1	-9	-12	1	nt	nt	-11
COc1cccc(OC)c1OCC(=O)Nc1ccc(S(=O)(=O)N2CCCC2)cc1	8	2	-34*	-3	25	-3
C[C@@H]1CN([C@H](C)CO)C(=O)c2cc(-c3cccc(F)c3)cnc2O[C@@H]1CN(C)Cc1cccnc1	-2	11	2	-8	nt	4
CCCC(=O)c1c(C)c2ccccc2n1C	nt	17	nt	nt	nt	nt
CCCC#Cc1ccc([C@@H]2[C@@H](CO)N3C(=O)CN(C(=O)c4cccc(F)c4)C[C@@H]23)cc1	nt	nt	-17	nt	nt	nt
C[C@H](CO)N1C[C@H](C)[C@H](CN(C)C(=O)Nc2ccc(C(F)(F)F)cc2)OCCCC[C@H](C)Oc2ccc(NC(=O)CCC(F)(F)F)cc2C1=O	65*	6	5	6	17	6
Nc1nnc(CC(=O)N/N=C/c2cc([N+](=O)[O-])cc(Br)c2O)s1	nt	8	-6	47*	-6	-6
CCCC#Cc1cnc2c(c1)C(=O)N([C@H](C)CO)C[C@H](C)[C@@H](CN(C)C)O2	-3	4	6	7	nt	-19
CCC(=O)OCCNc1cc(Sc2nccn2C)c2nonc2c1[N+](=O)[O-]	19	nt	nt	nt	104*	nt
CCN(CC)C(=O)[C@H]1CC(CC(=O)NCc2cccc(C(F)(F)F)c2)C(=O)N2CCc3c([nH]c4ccccc34)[C@]12C (stereo not given in full)	4	?	2	nt	-13	-1
NCC[C@H]1CC[C@H](NC(=O)C2CC2)[C@H](CO)O1	0	nt	1	1	nt	4
COc1cccc(C(=O)Nc2cc(C)on2)c1	-31	-2	0	4	-140	-79
O=C(c1ccc(Cl)cc1)N1CCN(c2cccc3[nH]ccc23)CC1	18	nt	-25*	2	22	6
Cc1ccc(C)c(S(=O)(=O)N2CCN(C(=O)CCNC(=O)c3ccc(Br)cc3)CC2)c1	3	nt	-26	2	10	-2
COc1ccc(S(=O)(=O)Nc2ccc3c(c2)C(=O)N([C@@H](C)CO)C[C@@H](C)[C@H](CN(C)S(=O)(=O)c2ccc(Cl)cc2)OCCCC[C@H](C)O3)cc1	12	?	-2	1	29	10
COc1ccc(C(=O)/C=C/C(=O)N(Cc2ccccc2)C(C(=O)NC2CCCCC2)c2ccncc2)c(O)c1 (stereo not given)	-15	-5	-13	-1	37	2

Compound activity from PubChem.
